The values that follow come from PubChem BioAssay.

Assay [1] deals with Human papillomavirus type 1a protein E7 (residues 44-93). The experiment in a line: HPV1a E7 fragment binders on microarrays, primary screen, biochemical, small-molecule microarray, residues 44-93, 635 nm fluorescence (AID 1108).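 Also: E7 fragment applied at 1 µg/mL in TBST for 1 h at 4 C; score combines spot fluorescence with its signal to noise ratio.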 To be noted: small-molecule microarray binding, fluorescence 635 nm; higher = more signal.
Assay [2] can be described thus: modulators of HCV replicon luciferase signal, primary screen, HCV replication inhibitor project, Huh7 cells, luciferase reporter (AID 1109).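 Also: huh7 hepatoma cells harbouring a luciferase neomycin HCV replicon reporter; luciferase luminescence as measure of HCV replicon replication; test concentration not given here.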 The following applies: 48 h, higher = more signal. Background: Replicon systems follow genome replication, usually without infectious particles.
The target in assay [3] is Left-right determination factor 2 (Homo sapiens) (UniProt O00292). The experiment in a line: LEFTY2 binders on small-molecule microarrays, primary screen, biochemical, small-molecule microarray, 635 nm fluorescence scan (AID 1110). The following applies: LEFTY2 binding, higher = more signal.
Assay [4] concerns the target Calmodulin-1 (Homo sapiens) (UniProt P0DP23). The experiment in a line: CALM1 binders on microarrays, EGTA buffer, profiling panel, biochemical, small-molecule microarray, Cy5-labelled CALM1 (AID 1111).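 Also: labelled calmodulin applied in Tris saline Tween buffer holding calcium plus EGTA and DTT.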 The following applies: Cy5-CALM1 binding fluorescence, higher = more signal.
Assay [5] has the same target. The assay can be described thus: calcium-bound CALM1 binders on microarrays, profiling panel, artefact control for SMM control-protein annotation, biochemical, small-molecule microarray, Cy5-labelled CALM1, plus calcium (AID 1112).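 Also: score merges spot fluorescence with signal to noise from triplicate slides.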 To be noted: Cy5-CALM1 binding fluorescence, higher = more signal.
Assay [6] can be described thus: small-molecule microarray binders of probe aWnt5a, primary screen, biochemical, biotinylated probe, 635/667 nm fluorescence (AID 1113).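 Also: score merges 667 nm fluorescence intensity with signal-to-noise per printed feature.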 The following applies: higher = more signal.
Assay [7] in a line: small-molecule microarray binders of probe aShh, primary screen, biochemical, biotinylated probe, 635/667 nm fluorescence (AID 1114).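 Also: probe is biotin-labelled aShh protein from a stem cell growth factor screen; measures binding of labelled protein to compounds printed on the slide; score merges feature fluorescence at 667 nm with signal-to-noise.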 To be noted: higher = more signal.
Assay [8] is described as follows: small-molecule microarray binders of probe aNog, primary screen, biochemical, biotinylated probe, 635/667 nm fluorescence (AID 1115).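 Also: probe is biotinylated aNog protein used at 0.15 µg/mL for 1 h at 4 C; z-score combines 667 nm fluorescence of each spot with its signal to noise.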 To be noted: higher = more signal.
Assay [9] addresses Torsin-1A-interacting protein 1 (Homo sapiens) (UniProt Q5JTV8). The assay can be described thus: LAP1 binders from COS7 cell lysate, primary screen, small-molecule microarray, 635/667 nm fluorescence (AID 1116). To be noted: COS7-hLAP1 lysate binding, 635 nm fluorescence, higher = more signal.
Assay [10] deals with Alpha-bungarotoxin (Bungarus multicinctus) (UniProt P60615). The experiment in a line: alpha-bungarotoxin binders on microarray, profiling panel, artefact control for SMM control protein annotation, biochemical, small-molecule microarray, Alexa647 label, 635/667 nm fluorescence (AID 1117). To be noted: alpha-BTX-A647 binding fluorescence, higher = more signal.
In another assay the target is Albumin (Bos taurus) (UniProt P02769). The assay can be described thus: bovine serum albumin binders on microarray, profiling panel, artefact control for SMM control protein annotation, biochemical, small-molecule microarray, Alexa647 label, 635/667 nm fluorescence (AID 1118).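 Also: score merges 667 nm emission intensity and signal-to-noise per printed compound spot.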 The following applies: BSA-A647 binding, fluorescence 635 nm, higher = more signal.
Assay [11] is described as follows: small-molecule microarray binders of probe aXIP, primary screen, biochemical, NeuroSMM set, 635/667 nm fluorescence (AID 1119).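 Also: probe is the protein aXip251-270 applied at 1 µg/mL to compound-printed slides; binding of probe to printed compounds measured as 667 nm fluorescence plus signal to noise.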 To be noted: higher = more signal, called active from +8 up or from −8 down.
Assay [12] can be described thus: small-molecule binders of probe aNOTCH3, primary screen, biochemical, small-molecule microarray, 635/667 nm fluorescence (AID 1120).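 Also: probe is a biotin-tagged antibody raised against NOTCH3 rather than NOTCH3 protein; score merges spot fluorescence near 667 nm with spot signal to noise.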 The following applies: higher = more signal.
Assay [13] is described as follows: small-molecule binders of probe aNOTCH2, primary screen, biochemical, small-molecule microarray, 635/667 nm fluorescence (AID 1121).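 Also: score merges feature fluorescence read at 667 nm with its signal to noise.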 To be noted: higher = more signal.
For assay [14], the target named is Carbonic anhydrase 2 (Homo sapiens) (UniProt P00918). The experiment in a line: CAII small-molecule binders, profiling panel, biochemical, small-molecule microarray, Alexa647-labelled CAII (AID 1122). To be noted: CAII-A647 binding fluorescence, higher = more signal.
Assay [15] is described as follows: COS7 lysate on small-molecule microarray, probe aHis, 635 nm (AID 1123).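 Also: z-score combines 667nm fluorescence intensity with signal-to-noise per printed compound spot.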 To be noted: COS7 cell lysate, fluorescence, higher = more signal.
Assay [16] is described as follows: compound binding in COS7 lysate, probe aLAP1, primary screen, cell lysate, small-molecule microarray (AID 1124).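 Also: lysate comes from COS7 cells expressing LAP1 and is applied at 0.3 µg/mL; score merges spot fluorescence near 667 nm with signal-to-noise over triplicate slides.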 To be noted: probe aLAP1, fluorescence, higher = more signal.
Another assay concerns Sam68 (KHDRBS1). The experiment in a line: Sam68 small-molecule binders, primary screen, biochemical, small-molecule microarray, 635 nm fluorescence (AID 1125).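 Also: score merges 667 nm channel intensity with signal to noise over triplicate slides.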 The following applies: small-molecule microarray binding, higher = more signal.
In assay [17] the test system is Chordin-like protein 2 (CHRDL2). The assay can be described thus: CHRDL2 small-molecule binders, primary screen, biochemical, small-molecule microarray, 635 nm fluorescence (AID 1126).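 Also: printed compound slides probed with Chrdl2 protein at 4 µg/mL for 1 h at 4 C; score merges 667 nm emission intensity with signal to noise over three replicate slides.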 The following applies: small-molecule microarray binding, fluorescence 635 nm; higher = more signal.
The target of assay [18] is Concanavalin-A (Canavalia ensiformis) (UniProt P02866). The assay can be described thus: ConA small-molecule binders, primary screen, artefact control for SMM control protein annotation, biochemical, small-molecule microarray, Alexa647 label, 635 nm (AID 1127).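 Also: z combines 667 nm emission intensity with signal-to-noise across three replicate slides.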 To be noted: ConA-A647 binding fluorescence, higher = more signal.

Structures are written as SMILES. The source made the active and inactive calls.

Sequence of Left-right determination factor 2 (Homo sapiens) (O00292 whole entry, looked up): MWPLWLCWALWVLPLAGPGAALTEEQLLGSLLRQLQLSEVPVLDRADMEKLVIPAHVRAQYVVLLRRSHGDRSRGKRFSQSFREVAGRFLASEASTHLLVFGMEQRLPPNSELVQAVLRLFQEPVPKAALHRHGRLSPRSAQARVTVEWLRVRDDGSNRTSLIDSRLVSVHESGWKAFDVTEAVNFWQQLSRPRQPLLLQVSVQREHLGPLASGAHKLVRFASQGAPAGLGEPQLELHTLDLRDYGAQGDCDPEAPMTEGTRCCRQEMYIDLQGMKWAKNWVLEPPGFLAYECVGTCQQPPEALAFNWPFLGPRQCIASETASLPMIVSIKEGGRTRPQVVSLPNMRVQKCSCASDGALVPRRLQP
Sequence of Alpha-bungarotoxin (Bungarus multicinctus) (P60615 whole entry, looked up): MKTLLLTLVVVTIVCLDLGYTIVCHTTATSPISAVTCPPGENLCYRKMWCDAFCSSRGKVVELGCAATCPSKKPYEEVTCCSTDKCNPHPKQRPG
Sequence of Concanavalin-A (Canavalia ensiformis) (P02866 whole entry, looked up): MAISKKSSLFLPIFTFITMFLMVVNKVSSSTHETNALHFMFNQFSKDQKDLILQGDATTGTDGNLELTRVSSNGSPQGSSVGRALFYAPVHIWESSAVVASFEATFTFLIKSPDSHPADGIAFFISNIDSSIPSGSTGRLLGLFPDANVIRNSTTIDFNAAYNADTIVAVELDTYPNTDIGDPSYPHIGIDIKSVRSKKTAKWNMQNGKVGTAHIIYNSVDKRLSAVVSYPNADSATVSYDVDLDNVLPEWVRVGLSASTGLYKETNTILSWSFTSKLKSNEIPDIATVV
Sequence of Torsin-1A-interacting protein 1 (Homo sapiens) (Q5JTV8 whole entry, looked up): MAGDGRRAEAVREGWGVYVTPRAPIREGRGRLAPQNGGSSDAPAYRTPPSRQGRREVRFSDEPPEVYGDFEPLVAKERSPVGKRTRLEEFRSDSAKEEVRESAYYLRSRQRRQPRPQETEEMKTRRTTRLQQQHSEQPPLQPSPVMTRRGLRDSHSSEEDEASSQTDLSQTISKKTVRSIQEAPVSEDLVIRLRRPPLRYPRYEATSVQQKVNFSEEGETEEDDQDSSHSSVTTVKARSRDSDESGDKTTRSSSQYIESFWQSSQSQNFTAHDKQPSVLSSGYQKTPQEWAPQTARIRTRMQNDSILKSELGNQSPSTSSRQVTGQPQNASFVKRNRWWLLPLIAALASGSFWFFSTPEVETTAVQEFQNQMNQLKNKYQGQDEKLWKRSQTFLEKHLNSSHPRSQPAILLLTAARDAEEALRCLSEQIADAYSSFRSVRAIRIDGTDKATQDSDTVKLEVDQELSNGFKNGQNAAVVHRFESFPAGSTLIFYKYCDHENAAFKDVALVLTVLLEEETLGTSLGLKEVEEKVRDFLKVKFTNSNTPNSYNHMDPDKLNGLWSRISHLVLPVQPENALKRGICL
Sequence of Albumin (Bos taurus) (P02769 whole entry, looked up): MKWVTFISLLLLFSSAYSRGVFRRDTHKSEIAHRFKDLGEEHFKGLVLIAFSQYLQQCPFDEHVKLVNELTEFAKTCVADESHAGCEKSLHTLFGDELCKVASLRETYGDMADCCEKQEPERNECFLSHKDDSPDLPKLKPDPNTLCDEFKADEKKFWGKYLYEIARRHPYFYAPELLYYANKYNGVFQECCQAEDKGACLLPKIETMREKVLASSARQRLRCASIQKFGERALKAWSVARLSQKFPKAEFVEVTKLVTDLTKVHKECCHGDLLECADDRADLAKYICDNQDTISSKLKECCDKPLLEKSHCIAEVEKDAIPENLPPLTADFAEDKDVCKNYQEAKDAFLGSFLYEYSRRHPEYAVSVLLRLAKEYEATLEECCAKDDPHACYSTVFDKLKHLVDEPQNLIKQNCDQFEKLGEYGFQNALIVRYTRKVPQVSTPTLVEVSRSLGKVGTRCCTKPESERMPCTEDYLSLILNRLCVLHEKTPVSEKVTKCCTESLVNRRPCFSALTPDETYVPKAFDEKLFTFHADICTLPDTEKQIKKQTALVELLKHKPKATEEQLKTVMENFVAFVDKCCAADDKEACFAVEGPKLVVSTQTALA

`CCCCC(O)C1C=CC2C(=O)N(Cc3ccccc3)C(=O)C2N1n1cnnc1` (stereo not given): the composite z-score in assay [1] was 1.13; in [3] it was 0.23; in [4], 0.0285; in assay [5], -0.163; in assay [6], -0.0087; in assay [7], 0.13. Further, the composite z-score in [8] was -0.0351; in assay [9], 0.208; in [10], 0.274; with Albumin (Bos taurus), -0.0045; in assay [12], 0.0039; in [13] it was -0.101. For the same compound, the composite z-score was 0.644 in assay [14]; 1.4 in assay [15]; 0.0713 in assay [16]; 1.01 with Sam68 (KHDRBS1); -0.0652 in assay [17]; 0.216 in assay [18]. The compound also came in with a z-score in assay [2] of -1.09. For the same compound, the composite Z-score in assay [11] is 0.406 (inactive).
Regarding `COc1cc2c(cc1OC)CN(C(=O)[C@@H]1[C@H]3C(=O)O[C@H](c4ccccc4)[C@H](c4ccccc4)N3[C@H](c3ccc(OCCO)cc3)[C@@]13C(=O)Nc1ccc(C#CCCO)cc13)CC2`, the composite z-score was found to be 1.44 in assay [1]; 1.01 in assay [3]; 1.73 in assay [4]; 1.01 in assay [5]; 0.265 in [6]; 0.391 in assay [7]. Further, the composite z-score in [8] was 1.8; in [9] it was 1.33; in [10] it was 1.36; with Albumin (Bos taurus), 0.379; in [12] it was 0.81; in assay [13], -0.0669. Besides, the composite z-score in assay [14] was found to be 0.428; in assay [15], 2.92; in assay [16], 0.364; in the assay with Sam68 (KHDRBS1), 1.3; in assay [17] it was 0.703; in assay [18], 1.02. The same compound yielded a z-score in [2] of -1.53. The composite Z-score in assay [11] is 1.29 (inactive).
Consider `CC1CC/C=C\[C@H]2OC34C=CCN(c5ccc(Cl)cc5)C(=O)[C@H]3N(C(CO)C(C)C)C(=O)[C@]4(C)C2C(=O)O1` (stereo not given in full), for which the composite z-score was -0.806 in assay [1]; -1.22 in assay [3]; -0.505 in [4]; 0.0376 in assay [5]; -0.152 in assay [6]; -0.154 in assay [7]. Moreover, the composite z-score in assay [8] was -0.679; in [9], 0.184; in assay [10] it was -0.59; in the assay with Albumin (Bos taurus) it was 0.788; in assay [12] it was -0.28; in assay [13] it was -0.174. Further, the composite z-score in [14] is 0.859; in assay [15] it was 0.253; in [16] it was 0.438; in the assay with Sam68 (KHDRBS1), -0.932; in [17], -0.169; in assay [18] it was -0.983. Moreover, in assay [2], the z-score was -0.392. Moreover, the composite Z-score in assay [11] was -0.0965 (inactive).
On to `CN(C)CCCN1C(=O)[C@@]2(Cc3ccccc31)c1ccccc1C(=O)N(Cc1ccccc1)[C@H]2c1ccc(CO)cc1`, for which the composite z-score in assay [1] was 0.118; in [3], -0.0359; in assay [4], 0.505; in assay [5], -0.258; in assay [6], -0.252; in assay [7] it was -0.289. Also, the composite z-score was -0.288 in [8]; -0.123 in assay [9]; 0.648 in [10]; -0.153 with Albumin (Bos taurus); -0.109 in [12]; -0.181 in assay [13]. Moreover, the composite z-score was -0.0077 in [14]; -0.258 in assay [15]; -0.485 in assay [16]; 0.347 in the assay on Sam68 (KHDRBS1); 0.757 in [17]; 0.544 in assay [18]. The compound also yielded a z-score in [2] of -1.2. For the same compound, the composite Z-score in [11] was 0.634 (inactive).
`[N-]=[N+]=NCc1ccccc1C[C@]1(C(=O)NCCN2CCOCC2)N=C(c2ccc(OCCCO)cc2)O[C@H]1c1ccccc1`: the composite z-score in [1] was 1.45; in [3], -0.481; in assay [4], 0.835; in [5] it was -0.401; in [6], 0.0215; in assay [7], 0.131. Further, the composite z-score in assay [8] is -0.465; in assay [9] it was 1.46; in assay [10] it was 1.16; with Albumin (Bos taurus), 0.528; in assay [12], 0.408; in [13] it was -0.126. Besides, the composite z-score was 0.668 in assay [14]; 1.78 in assay [15]; 0.488 in assay [16]; 1.3 with Sam68 (KHDRBS1); -1.03 in assay [17]; 0.885 in [18]. This compound yielded a z-score in assay [2] of -2.64. Further, the composite Z-score in [11] was 0.356 (inactive).
As for `COCCCNC(=O)[C@]1(Cc2ccccc2)N=C(c2ccc(OCCCO)cc2)O[C@@H]1c1ccccc1N=[N+]=[N-]`, the composite z-score is 1.24 in assay [1]; -0.314 in assay [3]; 1.61 in assay [4]; 0.24 in assay [5]; 0.008 in assay [6]; -0.0866 in assay [7]. Further, the composite z-score in [8] was 0.433; in assay [9], 0.997; in assay [10], 0.974; with Albumin (Bos taurus), 0.855; in assay [12], 0.0999; in assay [13] it was -0.106. In addition, the composite z-score in [14] is 0.502; in assay [15] it was 0.0137; in assay [16] it was 0.287; with Sam68 (KHDRBS1), 1.29; in assay [17] it was -0.26; in [18] it was 1.1. In assay [2], this compound gave a z-score of -3.4. Moreover, the composite Z-score in assay [11] was 0.454 (inactive).
